High-throughput results (PubChem BioAssay)
This is a sample that favours compounds with a hit; in the whole collection about 1.3% have one here.
AMA1-RON2 inh: disrupts binding of P. falciparum AMA1 to RON2. AlphaScreen AMA1-biotinylated RON2 peptide binding. Potency, µM (top dose mostly 58.2 µM), for inactives: top-dose activity change, negative = inhibition, hits mostly inhibitors. hit rate 0.2% among 360,000. AID 720542;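 further: 0% = vehicle wells and -100% = peptide control; nearly all actives have a fitted effect of over 45% in size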
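AMA1 (3D7) with his tag at 25 nM final met compounds first, then biotinylated RON2 peptide at 25 nM; detection used donor plus acceptor beads, 10 µg/mL apiece, read by AlphaScreen after 30 min at room temperature.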
AmpC inh detg: inhibitors of E. coli AmpC beta-lactamase with detergent. P00811. AmpC hydrolysis of nitrocefin, absorbance 480 nm, 0.01% Triton. Potency, µM (titrated, usually from 114 µM), for the others: top-dose activity change, negative = inhibition, actives largely listed as inhibitors. hit rate 0.041% among 370,000;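 further: 0% = no-compound wells and -100% = no-enzyme wells; nearly all actives have a fitted effect of over 25% in size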
Target sequence (P00811 whole entry, looked up): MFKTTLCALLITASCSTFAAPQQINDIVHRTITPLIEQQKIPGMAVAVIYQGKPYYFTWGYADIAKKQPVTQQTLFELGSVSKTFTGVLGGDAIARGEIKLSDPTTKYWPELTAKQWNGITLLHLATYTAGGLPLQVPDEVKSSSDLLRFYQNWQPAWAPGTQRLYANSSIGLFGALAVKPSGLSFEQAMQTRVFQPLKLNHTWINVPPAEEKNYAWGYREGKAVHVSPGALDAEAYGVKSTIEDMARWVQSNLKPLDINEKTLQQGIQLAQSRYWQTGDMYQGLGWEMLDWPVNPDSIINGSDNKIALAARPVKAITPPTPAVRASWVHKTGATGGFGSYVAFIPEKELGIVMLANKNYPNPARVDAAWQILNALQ
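AmpC (5.3 nM in the dispensed reagent) in 20 mM phosphate pH 7.0 with 0.01% (detergent screen) or 0.0001% Triton X-100 was preincubated with compounds for 15 min at room temperature. Nitrocefin was then added from an 800 uM solution, and hydrolysis was followed at 480 nm.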
LmPK inhibitor: inhibitors of Leishmania mexicana pyruvate kinase. Potency, µM (top dose mostly 57.5 µM), for inactives: at the highest dose activity change, negative = inhibition, usual class: inhibitors. hit rate 0.37% among 290,000. purified LmPK, Kinase-Glo ATP luminescence, 1 h
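Screened at intermediate enzyme activity to detect both inhibitors and activators: LmPK at 0.1 nM, with a 0.5 nM enzyme column as activation reference. PEP 0.5 mM, ADP 0.1 mM; ATP detected by luminescence after 1 h.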
FBPA Giardia inh: inhibitors of Giardia lamblia fructose-1,6-bisphosphate aldolase | A8B2U2 | purified Giardia FBPA | Potency, µM (highest dose often 59.6 µM), for the others: at the top dose activity, negative = inhibition, most hits filed as inhibitors | hit rate 0.71% among 290,000; further: nearly all actives have a fitted effect of over 55% in size
Target sequence (A8B2U2 whole entry, looked up): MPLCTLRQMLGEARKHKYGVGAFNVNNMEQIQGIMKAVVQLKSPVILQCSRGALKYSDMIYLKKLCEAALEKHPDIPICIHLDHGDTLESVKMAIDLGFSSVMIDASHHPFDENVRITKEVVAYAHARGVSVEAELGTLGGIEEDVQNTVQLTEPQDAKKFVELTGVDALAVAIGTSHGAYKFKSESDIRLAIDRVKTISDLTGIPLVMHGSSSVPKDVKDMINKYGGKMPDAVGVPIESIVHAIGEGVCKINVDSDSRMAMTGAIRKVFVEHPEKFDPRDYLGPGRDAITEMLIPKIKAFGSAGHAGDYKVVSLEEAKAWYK
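Giardia FBPA (40 nM reagent) was preincubated 10 min at RT with compound (up to 57.5 uM final), then substrate plus GAPDH/TPI/NAD/arsenate coupling system with diaphorase/resazurin was added; resorufin fluorescence (525/598 nm) was read after 20 min.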
AmpC no deterg: AmpC beta-lactamase inhibition without detergent. P00811. AmpC nitrocefin hydrolysis, absorbance 480 nm, 0.0001% Triton. Potency, µM (top dose mostly 57.1 µM), for the others: at the top dose activity change, negative = inhibition, actives largely listed as inhibitors. hit rate 0.52% among 330,000;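 further: plate controls were no compound for no effect and no enzyme for full effect; nearly all actives have a fitted effect of over 20% in size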
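20 mM phosphate pH 7.0 + 0.01% (detergent screen) or 0.0001% Triton X-100; 5.3 nM AmpC reagent; cpd preinc 15 min RT; nitrocefin (800 uM stock) to start; A480 q20 s × 4 min; Activity was normalised to no-enzyme and no-compound control wells.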
* marks the source's active call; other numbers are inactive results; ? = inconclusive; nt = no result shown; [ ] = another dose, or the depositor's remark. The call rests on the fitted dose curve; in most records, active means well fitted curve in the direction sought with a large enough effect; inconclusive means small, poorly fitted or top-dose-only effect, or another doubt; inactive means no such curve, though single readings can be large; an effect the other way counts as inactive or inconclusive. Unless noted, on the % scale 0 is the no-effect control and ±100 the full control effect; potency means the concentration at half of the fitted maximal effect.

SMILES	AMA1-RON2 inh	AmpC inh detg	LmPK inhibitor	FBPA Giardia inh	AmpC no deterg
O=C1c2cccc(Cl)c2C(=O)c2c1cccc2N1CCCC1	6.3µM*	nt	nt	nt	nt
CCOC(=O)CN1CC23C=CC(O2)C(C(=O)Nc2ccc4c(c2)OCO4)C3C1=O (configuration not stated)	6%	?	-2%	-1%	-29%
CCOc1ccc(NC(=O)CN2CC(c3ccccc3)CC2=O)cc1 (configuration not stated)	-1%	-15%	-1%	0%	2.5µM*
Clc1ccc(/C=N/Nc2nc(Cl)nc3ccccc23)cc1	55%	9%	-1%	-8%	18µM*
Cc1nn(-c2ccccc2)c(N)c1N=Nc1ccc2ccccc2c1	22µM*	-6%	0%	0%	23%
C#CCN(C[C@@H]1[C@@H](OC(=O)NCc2ccc(OC)c(OC)c2)[C@@H](OC(=O)NCc2ccc(OC)c(OC)c2)CN(C(=O)OC(C)C)N1C(=O)OC(C)C)S(=O)(=O)c1ccc(C)cc1	0%	nt	nt	nt	nt
O=C(Nc1cc(C(=O)N2CCCC2)ccc1N1CCCC1)c1ccccc1F	-1%	-6%	-23%	-11%	0%
Cc1c(C(=O)N/N=C/c2ccc(Cl)cc2)[nH]c2ccc(Cl)cc12	37%	-12%	-2%	0%	14µM*
COC(=O)C1(Cc2ccccc2)C=C2C(=C(c3ccccc3)C(=O)C2C)CN1 (configuration not stated)	nt	nt	nt	-20%	nt
Cc1cc(=O)[nH]c(S/C=C/c2ccccc2)n1	4%	3%	13µM*	-9%	-12%
COc1ccc(CCCc2nnc(SCC(=O)Nc3ccc(C)cc3)o2)cc1C	nt	1%	nt	nt	nt
CCOC(=O)N1CCC(NC(=O)CN2C(=O)CSc3ncccc32)CC1	2%	8%	1%	-2%	28µM*
CC1CCCCN1c1nnc(NC(=O)c2cc(-c3ccc(Br)cc3)on2)s1 (configuration not stated)	109%	?	1%	20%	40µM*
CC1(C)Cc2nc3oc4c(=S)nc[nH]c4c3cc2CO1	40%	-11%	9%	11µM*	-11%
CC(=O)OC[C@@H]1CN(Cc2ccccc2)C[C@H](n2cnc3c(NC4CCCC4)ncnc32)O1	5%	nt	nt	nt	nt
Cc1cccc(NC2(C(=O)O)CCCC2)c1	0%	nt	nt	nt	nt
Nc1ccccc1SC(CC(=O)c1ccccc1)c1ccccc1 (configuration not stated)	-7%	nt	nt	nt	nt
O=C1C(=C(c2ccccc2)c2ccccc2)Nc2ccccc21	25µM*	0%	-5%	-17%	-24%
CN=c1scc(C)n1/N=C/c1ccc2c(c1)OCO2	?	?	16µM*	-1%	-8%
O=C(CSCc1cccc(Br)c1)N=Nc1c(O)[nH]c2ccccc12	3%	?	1%	nt	-12%
O=C1C(NS(=O)(=O)c2cccs2)=C(N2CCN(Cc3ccccc3)CC2)C(=O)c2ccccc21	28µM*	-4%	-22%	?	-25%
CC(=O)[C@@H]1[C@H]2[C@H](C(=O)[C@H]3OC[C@@H]2O3)[C@H]2C=Cc3ccccc3N21	nt	nt	nt	22µM*	nt
CCCOc1ccc(-c2nonc2NC(=O)COc2ccc(C)cc2)cc1OCCC	nt	9%	nt	nt	nt
COc1cccc2c(=O)n(CC(=O)N3CCCCC3)ccc12	1%	2%	-4%	3%	40µM*
Cc1ccccc1-n1c(-c2csc(C)c2C)n[nH]c1=S	39%	?	7.9µM*	9%	22µM*
SMILES	AMA1-RON2 inh	AmpC inh detg	LmPK inhibitor	FBPA Giardia inh	AmpC no deterg
COc1ccc(O)c(/C=N/NC(=S)Nc2cccc(S(=O)(=O)N(C)C)c2)c1	-36%	?	5%	-4%	-40%
Cn1c2cc(B(O)O)sc2c2cnn(Cc3c(F)cccc3Cl)c(=O)c21	nt	2.5µM*	nt	nt	5µM*
Cc1cc(NC(c2cccnc2)c2ccc3cccnc3c2O)no1 (configuration not stated)	20µM*	-9%	3%	-3%	-22%
O=C(COC(=O)CCN=C1NS(=O)(=O)c2ccccc21)NNC(=O)c1ccc(Cl)cc1	77%	?	nt	nt	-20%
O=C(NCC1CCCO1)c1csc(Nc2cccc3ccccc23)n1 (configuration not stated)	-7%	0%	14µM*	16%	-17%
CCOC(=O)N1CCc2[nH]c3ccc(C)cc3c2C1	40µM*	4%	3%	9%	24%
COCC(=O)N(C)C[C@@H]1Oc2ncc(Br)cc2C(=O)N([C@@H](C)CO)C[C@H]1C	8%	nt	nt	nt	nt
O=C(Nc1cccc(Cl)c1)N1CC2CCCN2c2ccccc21 (configuration not stated)	nt	7%	nt	nt	nt
CC1CCC(NC(=O)C2(C)CCC(=O)N2Cc2cccnc2)CC1 (configuration not stated)	-6%	?	0%	-1%	45µM*
Clc1ccc(-c2nc3ccncc3[nH]2)cc1	-21%	?	14µM*	-5%	-20%
COc1ccc2c(c1OC)C(=O)OC2Nc1nc(-c2cc3cc([N+](=O)[O-])ccc3oc2=O)cs1 (configuration not stated)	-25%	-15%	0%	5%	-20%
CC(C)C[C@H](NC(=O)c1nc[nH]c1C(=O)N[C@@H](CCCCNC(=O)OC(C)(C)C)C(=O)OC(C)(C)C)C(=O)OC(C)(C)C	133%	1%	4%	-22%	94%
O/C(=C\c1nc2ccccc2nc1/C=C(\O)c1ccccc1)c1ccccc1	7%	3%	?	3.2µM*	-9%
Cc1nnc(NC(=O)CCC(=O)N2CCN(S(=O)(=O)c3cc([N+](=O)[O-])ccc3C)CC2)s1	-13%	nt	nt	nt	-1%
Cc1noc(C)c1-c1nc(N(C)C)c2ccccc2n1	nt	nt	nt	-5%	nt
O=C(N/N=C/c1ccc2ncccc2c1)c1ccco1	0%	0%	14µM*	2%	-23%
Clc1ccc(-c2cn3ncsc3n2)cc1	nt	20%	nt	nt	nt
CCCCCCN1CCN(c2ccc(Cl)cc2)CC1	35µM*	?	-4%	?	-39%
Cc1cc(C)cc(NC(=O)COC(=O)COc2cccc3c2OC(C)(C)C3)c1	-2%	?	nt	nt	35µM*
O=[N+]([O-])c1cc(S(=O)(=O)c2ccc(N3CCCCC3)c([N+](=O)[O-])c2)ccc1N1CCCCC1	-20%	2%	3%	-1%	10µM*
Cn1nc(-c2ccccn2)nc2c(=O)n(C)c(=O)nc1-2	8.9µM*	-8%	0%	?	-15%
Cc1ccc(/C=C2/CNC/C(=C\c3ccc(C)cc3)C2=O)cc1	nt	nt	nt	-7%	nt
N/C(=N\OC(=O)c1ccc(Cl)cc1Cl)c1ccccn1	25%	-2%	7.1µM*	-2%	-6%
NS(=O)(=O)c1ccc(CCNC(=O)CCCCCn2c(=S)[nH]c3ccc(Br)cc3c2=O)cc1	76%	?	0%	2%	18µM*
Cc1cc(C)nc(N/N=C/c2ccccc2OCc2ccc(Cl)cc2)n1	7%	?	-2%	-7%	-35%
